# Screening results (PubChem BioAssay)
# HCV NS3h FP: hepatitis C NS3 helicase inhibition, primary screen. NS3h Cy5-dT15 DNA binding, fluorescence polarization. inhibition, % at 100 µM. 16,000 compounds, 1.6% hits. AID 687043;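 active = inhibition above the average over every tested compound plus 3 SD, cut at about 40% in these data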
# Cy5 interf NS3h: enhances or quenches Cy5 fluorescence in NS3h assay. 16,000 compounds, 6% hits. fluorescence interference ratio at 100 µM. Cy5-dT15 DNA with NS3h, fluorescence interference; actives lie on both sides; signal over control mean, under 1 quenches. AID 720488;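 active = compound fluorescence over control fluorescence at most 0.8, a quencher, or at least a set upper limit, an enhancer; inactive = ratio between 0.8 and the set upper limit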
# HCV NS3h conf: confirmation of hepatitis C virus NS3 helicase inhibitors. inhibition, % at 100 µM. 240 compounds, 20% hits. NS3h binding to Cy5-dT15 DNA, fluorescence polarization. shares compounds with HCV NS3h FP;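 active = percent inhibition of 50% or more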
# SSB-DNA FP CB: E. coli SSB-DNA binding inhibition, NS3h counter-screen; E. coli SSB binding Cy5-dT15, fluorescence polarization; inhibition, % at 100 µM; shares compounds with HCV NS3h FP; 240 compounds, 40% hits;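 active = inhibition of at least 50%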;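 also: displacers lower Cy5 polarization so higher inhibition means more SSB displaced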
# Target sequence (P0AGE0 whole entry, looked up): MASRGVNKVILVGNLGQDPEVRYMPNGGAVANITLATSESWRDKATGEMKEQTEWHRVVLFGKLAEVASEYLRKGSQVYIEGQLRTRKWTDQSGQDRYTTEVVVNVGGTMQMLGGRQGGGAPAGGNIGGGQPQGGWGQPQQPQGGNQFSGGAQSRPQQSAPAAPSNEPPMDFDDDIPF
# Cy5 SSB fluor CB: counter-screen for HCV NS3 helicase inhibitors: fluorescence interference; 240 compounds, 8% hits; Cy5-dT15/E. coli SSB fluorescence interference; actives lie on both sides; shares compounds with HCV NS3h FP; AID 720487; fluorescence interference ratio at 100 µM;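 active = fluorescence interference ratio at or above 1.2, signal boosting, or at or below 0.8, signal quenching; inactive = ratio between 0.8 and 1.2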;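 also: ratio of compound well signal to mean negative control signal so 1 means no effect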
# Cy5 fluor confirm: confirmation counter-screen for HCV NS3 helicase inhibitors: fluorescence interference. shares compounds with HCV NS3h FP. Cy5-dT15 DNA/NS3h fluorescence interference counterscreen. fluorescence interference ratio at 100 µM, hits read low. 240 compounds, 44% hits;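 active = fluorescence interference ratio at or below 0.8 quencher or at or above a set limitenhancer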;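 also: ratio of compound fluorescence to mean of negative controls so 1 means no interference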
# An asterisk follows results filed as active. Shown are actives, neighbours in structure and some others; about 6.8% of the full set was active somewhere.
SMILES,HCV NS3h FP,Cy5 interf NS3h,others
O=C(NC(O)C(Cl)(Cl)Cl)c1ccc([N+](=O)[O-])cc1 (centres undefined),39.2,1.04,HCV NS3h conf=-1.9;SSB-DNA FP CB=5.3;Cy5 SSB fluor CB=1.01;Cy5 fluor confirm=0.779*
CCOC(=O)c1ccc(-c2ccc(/C=c3\sc4nc5ccccc5n4c3=O)o2)cc1,2.1,1.07,
O=C(NC[n+]1ccccc1)c1ccc(Cl)cc1,3.4,1.2*,
COc1ccc(N(CC(=O)Nc2cc(C)ccc2C)S(=O)(=O)c2ccc(C)cc2)cc1,11.9,0.977,
O=[N+]([O-])c1ccc(N2CCN(S(=O)(=O)c3ccccc3)CC2)cc1NC1CC1,22.5,0.945,
COc1ccc(NC(=O)CN(c2ccc(OC)cc2)S(C)(=O)=O)cc1,7.0,1.02,
C=CCN1C(=O)NC(=O)/C(=C\c2ccccc2OCc2ccc([N+](=O)[O-])cc2)C1=O,57.9*,0.492*,HCV NS3h conf=26.7;SSB-DNA FP CB=26.0;Cy5 SSB fluor CB=0.969;Cy5 fluor confirm=0.659*
Cc1ccc(N2C(=O)C=CC2=O)c(Br)c1,76.5*,1.01,HCV NS3h conf=61.6*;SSB-DNA FP CB=6.6;Cy5 SSB fluor CB=0.941;Cy5 fluor confirm=0.955
Cc1c(Br)c(C(F)(F)F)nn1CC(=O)N(C)c1ccccc1,6.8,0.55*,
COc1ccc(-n2nc3cc(C)c(NC(=O)c4cc(Cl)c(OC)c(Cl)c4)cc3n2)cc1,4.5,0.933,
O=C(COc1ccccc1[N+](=O)[O-])Nc1ccc2oc(-c3ccccc3Br)nc2c1,-19.8,1.06,
O=C1NC(=S)N(c2ccccc2)C(=O)/C1=C/c1ccc(-c2cccc(C(=O)O)c2)o1,82.6*,1.02,HCV NS3h conf=25.6;SSB-DNA FP CB=81.8*;Cy5 SSB fluor CB=0.842;Cy5 fluor confirm=0.794*
O=C(CC1(O)C(=O)Nc2ccccc21)c1ccco1 (centres undefined),6.8,0.779*,
CC(=O)Nc1ccc(NC(=O)c2ccc(N3C(=O)c4ccc(C(=O)Nc5ccc(NC(C)=O)cc5)cc4C3=O)cc2)cc1,15.0,0.766*,
Cc1cc(C=C2C(=O)NC(=S)NC2=O)c(C)n1-c1ccc(N(C)C)cc1,-1.8,0.974,
O=C(Nc1ccc(Cl)c(Cl)c1)c1ccc(Cl)cc1Cl,18.9,1.06,
COc1ccc(N2C(=O)C3C4c5ccccc5C(C)(c5ccccc54)C3C2=O)cc1 (centres undefined),6.4,1.04,
COc1ccc(/C=C/C(=O)N2CCCCCC2)cc1Br,2.7,0.957,
N/C(=N/OC(=O)C(c1ccccc1)c1ccccc1)c1ccccn1,-10.7,1.04,
CCOC(=O)c1ccc(NS(=O)(=O)c2c(C)cc(C)cc2C)cc1,14.0,0.976,
N/C(=N/OC(=O)c1ccccc1I)c1cccnc1,0.3,1.07,
O=C(NCCOc1ccc(F)cc1)c1cccc2ccccc12,1.7,0.883,
CCN(C(=O)c1cc(OC)c(OC)cc1[N+](=O)[O-])c1ccccc1,1.5,0.94,
O=C(O)Cc1c[nH]c2ccc(O)cc12,89.7*,0.808,HCV NS3h conf=78.5*;SSB-DNA FP CB=109.7*;Cy5 SSB fluor CB=0.879;Cy5 fluor confirm=0.911
COc1ccc(CCNC(=O)C(=O)Nc2ccc(Cl)c(Cl)c2)cc1OC,-1.6,0.939,
SMILES,HCV NS3h FP,Cy5 interf NS3h,others
Cc1cc([N+](=O)[O-])ccc1-c1cc2ccccc2oc1=O,17.7,0.69*,
COc1ccccc1N1CCN(/N=C\c2cc(Br)ccc2F)CC1,6.5,0.975,
NS(=O)(=O)c1ccc(NC(=O)c2ccc(Oc3ccccc3)cc2)cc1,1.2,1.21*,
NC(=O)COc1ccc(/C=c2/sc3n(c2=O)CCCN=3)cc1,10.0,1.21*,
C/C(=N/N=C1\NC(=O)C(CC(=O)Nc2ccccc2C)S1)c1ccc(F)cc1 (centres undefined),2.1,1.05,
Cc1ccc(C)n1-c1ccc(C(=O)O)c(O)c1,89.7*,1.3*,HCV NS3h conf=100.7*;SSB-DNA FP CB=98.8*;Cy5 SSB fluor CB=0.925;Cy5 fluor confirm=0.978
CCOC(=O)c1conc1-c1ccc(Br)cc1,5.6,0.967,
CN1C(=O)/C(=C2/C(=O)N(CC(N)=O)c3ccccc32)SC1=S,2.9,0.878,
Cc1ccc(NC(=O)C2CC(=O)N(c3ccc(Br)cc3)C2)cc1Cl (centres undefined),19.9,1.01,
CCOc1ccc(C(=O)Nc2ccccc2C(=O)O)cc1,3.1,1.1,
CN(C1=NC(=O)/C(=C\c2ccc(Cl)cc2)S1)c1ccc(O)cc1,8.2,0.984,
COc1ccc(N2C(=O)NC(=O)/C(=C\c3ccc(OC)cc3C)C2=O)cc1,21.6,1.02,
Cn1ccnc1/C=C(/OC(=O)c1ccc(Cl)cc1)c1ccc(Cl)cc1,-4.2,0.978,
O=C1NC(=O)N(c2ccccc2)C(=O)/C1=C\c1ccc(-c2cccc(C(=O)O)c2)o1,50.8*,0.984,HCV NS3h conf=38.3;SSB-DNA FP CB=52.7*;Cy5 SSB fluor CB=0.919;Cy5 fluor confirm=0.921
O=C1OC(c2ccccc2)=C/C1=C/c1ccc(-c2ccc([N+](=O)[O-])cc2)o1,12.3,0.804*,
COc1ccc(/C=C2/Sc3ccccc3C2=O)cc1,13.6,0.95,
COc1cc(N)ccc1-n1c(C)ccc1C,68.0*,0.703*,HCV NS3h conf=7.6;SSB-DNA FP CB=22.3;Cy5 SSB fluor CB=0.688*;Cy5 fluor confirm=0.614*
Cc1ccccc1OCCCN1CCC(C)CC1,-9.5,0.99,
Cc1cc(Nc2cccc(F)c2)n2c(nc3ccccc32)c1C#N,2.4,1.02,
O=C1/C(=C/c2cccc3ccccc23)SC(=S)N1C1CCS(=O)(=O)C1 (centres undefined),7.6,0.995,
COc1cc2c(cc1NC(=O)c1cccc(Br)c1)oc1ccccc12,25.1,1.02,
O=C(NOC(=O)c1ccc(Cl)cc1Cl)c1ccc(Cl)cc1,5.8,1.02,
CC1CCN(CCCCOc2c(Cl)cccc2Cl)CC1,-7.1,0.794*,
Cc1ccc(CNC(=O)c2ccc([N+](=O)[O-])cc2Cl)cc1,10.9,1.02,
COc1cccc(NC(=O)C2CC(=O)N(c3ccc(Cl)cc3)C2)c1 (centres undefined),7.2,0.89,
SMILES,HCV NS3h FP,Cy5 interf NS3h,others
COc1cc(/C=N\Nc2ccnc3cc(Cl)ccc23)ccc1O,-29.2,0.339*,
Cc1ccc(C)n1-c1cccc2cccnc12,-87.4,0.0702*,
COc1ccc(/C(N)=N\OC(=O)c2cccc(Br)c2)cc1,11.6,0.956,
O=C(NCc1ccc(Cl)cc1)c1ccc(I)cc1,20.8,0.976,
COc1ccc(-n2c(Cc3ccccc3)n[nH]c2=S)c(OC)c1,0.3,0.932,
COc1ccc(N2C(=O)C=C(Nc3ccccc3)C2=O)cc1,15.2,0.865,
O=C(O/C(=C/c1nccn1Cc1ccc(Cl)cc1)c1ccccc1)c1ccccc1,5.8,1.22*,
Cc1ccsc1/C=C1\SC(=S)N(C2CCS(=O)(=O)C2)C1=O (centres undefined),68.5*,1.33*,HCV NS3h conf=4.4;SSB-DNA FP CB=17.5;Cy5 SSB fluor CB=0.906;Cy5 fluor confirm=0.723*
COc1ccc(NC(=O)CN(c2ccc(Br)cc2)S(C)(=O)=O)cc1,13.8,1.06,
